Results filed as inconclusive are left out. Calls of active or inactive are those of the source. Unless noted, calls come from the whole dose curve; as a rule, active = well fitted curve in the direction sought with a large enough effect in the repeat runs; inconclusive = weak or mixed curves; inactive = no such curve, though single readings can be large; an effect the other way counts as inactive or inconclusive.

Assay [1] concerns the target Acetylcholinesterase (Homo sapiens) (UniProt P22303). Put plainly: Acetylcholinesterase (AChE) small molecule antagonists: fluorescence cell-based qHTS assay (AID 1347398; calls by dose curve; note: nearly all actives have a fitted effect of over 50% in size). To be noted: Potency: AChE activity; outcome: AChE activity. Put shortly:
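Read-out is Thiolite Green fluorescence at Ex/Em = 490/520 nm, formed by reaction with thiocholine released when cellular AChE in SH-SY5Y cells hydrolyzes acetylthiocholine. Compounds were preincubated 30 min at 37 C before substrate.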
For orientation: In qHTS, concentration-response curves come from the screen itself.

A short description of assay [2]: qHTS assay for small molecules that induce genotoxicity in human embryonic kidney cells expressing luciferase-tagged ATAD5 (AID 651632). Note: nearly all actives have a fitted effect of over 15% in size. Put shortly: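 HEK293T cells carrying luciferase-tagged ATAD5 were given compound or DMSO vehicle and incubated 16 hr at 37C, 5% CO2. Luciferase activity was read after 30 min at room temperature with Amplite; a rise signals genotoxic stress.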

Assay [3] in a line: qHTS assay for small molecule agonists of the p53 signaling pathway - cell viability (AID 651633; calls by dose curve; note: potency is the fitted concentration of half-maximal effect; nearly all actives have a fitted effect of over 30% in size). The method, boiled down:
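Viability counter-read: CellTiter-Glo luminescence (30 min, room temperature) in the same p53RE-bla plates. These plates had been exposed to compounds for 16 h at 37 C.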

The nature of assay [4]: qHTS assay for small molecules that induce genotoxicity in human embryonic kidney cells expressing luciferase-tagged ATAD5 - cell viability (AID 651634; calls by dose curve; note: potency is the fitted concentration of half-maximal effect; nearly all actives have a fitted effect of over 25% in size). The method, boiled down: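 HEK293T cells carrying luciferase-tagged ATAD5, 2,000 cells/well, exposed to compound for 15.5 hr at 37C. Viability read as live-cell protease activity by CellTiter-Fluor fluorescence after 30 min at 37C.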

The nature of assay [5]: qHTS assay to test for compound auto fluorescence at 590 nm (red) in HepG2 cells (AID 720674). Put shortly: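 We screened compounds on adherent HepG2 cells, incubating them for an hour at 37 C in 5% CO2 before reading emission at 590 nm under 540 nm excitation; values reflect equivalence to Rose Bengal sodium fluorescence.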
Assay [6] in a line: qHTS assay to test for compound auto fluorescence at 590 nm (red) in HEK293 cells (AID 720679). Put shortly:
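Intensity at 540nm excitation and 590nm emission is reported as Rose Bengal sodium-equivalent autofluorescence. Measurements followed overnight exposure (37C, 5% CO2) of HEK293 cells, 2,000 per well, to 23 nL compound.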

Assay [7] can be described thus: qHTS assay to test for compound auto fluorescence at 535 nm (green) in HEK293 cells (AID 720680).
Assay [8] is described as follows: qHTS assay to test for compound auto fluorescence at 460 nm (blue) in HEK293 cell free culture (AID 720681). Put shortly: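 Blue fluorescence (Ex 405/Em 460 nm, triamterene-equivalent) was read immediately after pin transfer of compound or DMSO into medium (DMEM, 10% FBS) without cells.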
A short description of assay [9]: qHTS assay to test for compound auto fluorescence at 535 nm (green) in HEK293 cell free culture (AID 720682). The method, boiled down: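 Green-channel intensity (Ex/Em 485/535 nm) was recorded from compound-treated wells containing only DMEM with 10% FBS. Fluorescein provided the equivalency standard.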
The nature of assay [10]: qHTS assay to test for compound auto fluorescence at 590 nm (red) in HEK293 cell free culture (AID 720683). Put shortly: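 Red-channel autofluorescence of compounds in culture medium (DMEM, 10% FBS), no cells, measured at 540/590 nm. Rose Bengal sodium is the reference fluorophore for equivalence.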
Assay [11] can be described thus: qHTS assay to test for compound auto fluorescence at 460 nm (blue) in HepG2 cell free culture (AID 720685). The method, boiled down: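 Compound (23 nL) or DMSO pinned into cell-free MEM with 10% FBS; blue fluorescence read at 405/460 nm excitation/emission, expressed as auto-fluorescence equivalency to triamterene.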
Assay [12] in a line: qHTS assay to test for compound auto fluorescence at 535 nm (green) in HepG2 cell free culture (AID 720686).
Assay [13] in a line: qHTS assay to test for compound auto fluorescence at 460 nm (blue) in HepG2 cells (AID 720687). The method, boiled down: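 Blue-channel autofluorescence (Ex/Em 405/460 nm, triamterene-equivalent) was measured after 1 hr compound exposure at 37 C, 5% CO2. Cells were HepG2, plated overnight at 37 C in MEM plus 10% FBS.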
Assay [14] is described as follows: qHTS assay to identify small molecule antagonists of the glucocorticoid receptor (GR) signaling pathway - cell viability counter screen (AID 720693). Note: potency is the fitted concentration of half-maximal effect; nearly all actives have a fitted effect of over 55% in size.
The nature of assay [15]: qHTS assay for identifying genotoxic compounds that show differential cytotoxicity against isogenic chicken DT40 cell lines with known DNA damage response pathways - wild type cell line (AID 743012). Note: potency is the fitted concentration of half-maximal effect; nearly all actives have a fitted effect of over 60% in size. The method, boiled down:
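Wild-type DT40 cells (300/well) exposed to compounds for 40 hours at 37 C/5% CO2. Viability read by CellTiter-Glo luminescence after 30 min at room temperature.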

Assay [16] can be described thus: qHTS assay for identifying genotoxic compounds that show differential cytotoxicity against isogenic chicken DT40 cell lines with known DNA damage response pathways - Rev3 mutant cell line (AID 743014). Note: potency is the fitted concentration of half-maximal effect; nearly all actives have a fitted effect of over 55% in size.
Assay [17] deals with Androgen receptor (Homo sapiens) (UniProt P10275). The assay can be described thus: qHTS assay to identify small molecule antagonists of the androgen receptor (AR) signaling pathway (AID 743035; active = well fitted inhibition curve with a large enough effect in the signal ratio in the repeat runs, not every such curve was filed as active; the % refers to the signal ratio; note: potency is the fitted concentration of half-maximal effect). The method, boiled down: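 HEK293 cells stably carrying UAS-beta-lactamase reporter, 2,000/well, given compounds plus R1881 agonist and incubated 16 h at 37C. LiveBLAzer B/G FRET substrate then added for 2 h at room temperature before fluorescence reading.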

For assay [18] the target is unchanged. Put plainly: qHTS assay to identify small molecule agonists of the androgen receptor (AR) signaling pathway using the MDA cell line (AID 743040; note: nearly all actives have a fitted effect of over 20% in size). The method, boiled down: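 Cells plated, 5 h at 37C/0% CO2; compound or DMSO pinned; 16 h at 37C; ONE-Glo added; luminescence measured after 30 min at room temperature. Reporter line: MDA-kb2 with MMTV-luciferase responsive to AR and GR.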

A short description of assay [19]: qHTS assay to identify small molecule antagonists of the thyroid receptor (TR) signaling pathway - cell viability counter screen (AID 743064). Note: potency is the fitted concentration of half-maximal effect; nearly all actives have a fitted effect of over 50% in size. Put shortly:
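In rat pituitary GH3.TRE-Luc reporter cells co-exposed to compound and 1 nM T3 for 23.5 h, cytotoxicity was assessed with CellTiter-Fluor in the same wells, read by fluorescence.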

A short description of assay [20]: qHTS assay to identify small molecule antagonists of the thyroid receptor (TR) signaling pathway (AID 743065). Note: potency is the fitted concentration of half-maximal effect; nearly all actives have a fitted effect of over 55% in size. The method, boiled down:
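Antagonism measured as loss of luciferase signal in GH3 cells stably carrying a TRE-luciferase reporter, co-treated with compound and T3 (1 nM final) for 23.5 h at 37 C. Viability was read in the same well by CellTiter-Fluor.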

Assay [21] in a line: qHTS assay to identify small molecule antagonists of the estrogen receptor alpha (ER-alpha) signaling pathway - cell viability counter screen (AID 743074; calls by dose curve;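 note: HEK293 cells carrying ER-alpha-UAS-bla reporter stimulated with 17beta-estradiol; potency is the fitted concentration of half-maximal effect; nearly all actives have a fitted effect of over 45% in size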).
Assay [22] is described as follows: qHTS assay to identify small molecule antagonists of the estrogen receptor alpha (ER-alpha) signaling pathway using the BG1 cell line (AID 743080; calls by dose curve;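 note: BG1 cells stimulated with 17beta-estradiol alongside compound; potency is the fitted concentration of half-maximal effect; nearly all actives have a fitted effect of over 25% in size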). Put shortly:
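BG1Luc4E2, endogenous ER-alpha, 4xERE-luc; 5 d charcoal-stripped FBS, phenol red free; 24 h plating; cpd + 17beta-estradiol 21.5 h, 37 C/5% CO2; CellTiter-Fluor viability 30 min, then ONE-Glo luciferase 30 min RT.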

The target of assay [23] is Aromatase (Homo sapiens) (UniProt P11511). Put plainly: qHTS assay to identify aromatase inhibitors (AID 743083). Note: potency is the fitted concentration of half-maximal effect; nearly all actives have a fitted effect of over 55% in size.
Assay [24] concerns the target Aryl hydrocarbon receptor (Homo sapiens) (UniProt P35869). Put plainly: qHTS assay to identify small molecule that activate the aryl hydrocarbon receptor (AhR) signaling pathway (AID 743085). Note: potency is the fitted concentration of half-maximal effect; nearly all actives have a fitted effect of over 15% in size. Put shortly:
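AhR agonist activity is inferred from enhanced light output of a DRE-controlled firefly luciferase reporter in HepG2 cells, measured with ONE-Glo following 24 h treatment at 37C.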

The target of assay [25] is Acetylcholinesterase (Homo sapiens) (UniProt P22303). The assay can be described thus: Acetylcholinesterase (AChE) small molecule antagonists: enzyme-based qHTS assay (AID 1347397; calls by dose curve; note: nearly all actives have a fitted effect of over 55% in size). To be noted: Potency: AChE enzyme activity inhibition; outcome: AChE enzyme activity inhibition. The method, boiled down: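 rhAChE 50 mU/mL (dispensed) + cpd or DMSO, 30 min RT; add DTNB/acetylthiocholine cocktail, 10 min RT; colorimetric thiocholine readout. qHTS, 1536-well format.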

For assay [26] the target is unchanged. Put plainly: Acetylcholinesterase (AChE) small molecule antagonists: enzyme-based qHTS assay with human liver microsomes (AID 1347399; calls by dose curve; note: nearly all actives have a fitted effect of over 60% in size). Particulars: Potency: qHTS inhibition; outcome: qHTS inhibition. The method, boiled down: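 Recombinant human AChE (50 mU/mL in the enzyme mix) and human liver microsomes (0.25 mg/mL final) were preincubated with compound and NADPH (0.25 mg/mL final) for 30 min at 37 C. Acetylthiocholine/DTNB was then added; thiocholine was read colorimetrically after 10 min at room temperature.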

Chain of Acetylcholinesterase (Homo sapiens) (P22303 whole entry, looked up): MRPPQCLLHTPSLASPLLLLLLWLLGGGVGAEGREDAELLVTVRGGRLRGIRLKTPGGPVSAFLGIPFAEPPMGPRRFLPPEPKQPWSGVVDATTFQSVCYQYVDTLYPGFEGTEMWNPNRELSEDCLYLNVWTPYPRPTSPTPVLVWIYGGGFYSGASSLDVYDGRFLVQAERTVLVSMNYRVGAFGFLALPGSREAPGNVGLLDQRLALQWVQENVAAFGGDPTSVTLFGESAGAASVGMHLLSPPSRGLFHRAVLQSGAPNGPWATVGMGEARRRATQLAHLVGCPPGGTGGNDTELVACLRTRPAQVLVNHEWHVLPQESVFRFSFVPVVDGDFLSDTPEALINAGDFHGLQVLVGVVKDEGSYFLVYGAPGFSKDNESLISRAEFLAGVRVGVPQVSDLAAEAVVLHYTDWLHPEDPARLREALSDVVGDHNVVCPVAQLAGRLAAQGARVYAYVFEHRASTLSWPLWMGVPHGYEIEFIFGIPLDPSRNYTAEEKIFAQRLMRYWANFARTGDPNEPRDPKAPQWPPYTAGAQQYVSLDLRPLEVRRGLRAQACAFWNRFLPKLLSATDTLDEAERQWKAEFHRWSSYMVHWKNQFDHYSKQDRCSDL
Chain of Androgen receptor (Homo sapiens) (P10275 whole entry, looked up): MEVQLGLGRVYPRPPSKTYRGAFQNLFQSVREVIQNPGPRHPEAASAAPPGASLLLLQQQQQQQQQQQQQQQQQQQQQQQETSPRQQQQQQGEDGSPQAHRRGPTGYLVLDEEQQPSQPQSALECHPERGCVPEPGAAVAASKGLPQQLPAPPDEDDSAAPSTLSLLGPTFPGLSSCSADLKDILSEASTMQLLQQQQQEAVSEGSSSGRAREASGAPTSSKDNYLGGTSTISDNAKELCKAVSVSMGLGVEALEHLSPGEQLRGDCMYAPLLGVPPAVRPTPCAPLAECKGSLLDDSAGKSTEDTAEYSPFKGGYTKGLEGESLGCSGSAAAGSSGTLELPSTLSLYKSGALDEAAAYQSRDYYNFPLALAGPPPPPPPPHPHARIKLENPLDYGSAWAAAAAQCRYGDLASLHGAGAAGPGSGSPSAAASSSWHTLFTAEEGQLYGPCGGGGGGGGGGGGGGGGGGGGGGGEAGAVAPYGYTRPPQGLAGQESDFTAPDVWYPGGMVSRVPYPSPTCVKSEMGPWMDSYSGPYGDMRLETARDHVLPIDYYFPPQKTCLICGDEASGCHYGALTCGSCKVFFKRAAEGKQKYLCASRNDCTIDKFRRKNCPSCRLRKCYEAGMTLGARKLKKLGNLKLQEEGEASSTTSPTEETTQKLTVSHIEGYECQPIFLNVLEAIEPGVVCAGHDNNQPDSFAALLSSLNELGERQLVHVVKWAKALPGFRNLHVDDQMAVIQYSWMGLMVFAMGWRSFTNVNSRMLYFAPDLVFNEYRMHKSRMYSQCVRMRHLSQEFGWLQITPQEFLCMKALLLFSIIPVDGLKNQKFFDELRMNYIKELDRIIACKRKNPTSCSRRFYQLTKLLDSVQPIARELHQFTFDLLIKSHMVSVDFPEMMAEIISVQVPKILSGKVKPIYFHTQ
Chain of Aryl hydrocarbon receptor (Homo sapiens) (P35869 whole entry, looked up): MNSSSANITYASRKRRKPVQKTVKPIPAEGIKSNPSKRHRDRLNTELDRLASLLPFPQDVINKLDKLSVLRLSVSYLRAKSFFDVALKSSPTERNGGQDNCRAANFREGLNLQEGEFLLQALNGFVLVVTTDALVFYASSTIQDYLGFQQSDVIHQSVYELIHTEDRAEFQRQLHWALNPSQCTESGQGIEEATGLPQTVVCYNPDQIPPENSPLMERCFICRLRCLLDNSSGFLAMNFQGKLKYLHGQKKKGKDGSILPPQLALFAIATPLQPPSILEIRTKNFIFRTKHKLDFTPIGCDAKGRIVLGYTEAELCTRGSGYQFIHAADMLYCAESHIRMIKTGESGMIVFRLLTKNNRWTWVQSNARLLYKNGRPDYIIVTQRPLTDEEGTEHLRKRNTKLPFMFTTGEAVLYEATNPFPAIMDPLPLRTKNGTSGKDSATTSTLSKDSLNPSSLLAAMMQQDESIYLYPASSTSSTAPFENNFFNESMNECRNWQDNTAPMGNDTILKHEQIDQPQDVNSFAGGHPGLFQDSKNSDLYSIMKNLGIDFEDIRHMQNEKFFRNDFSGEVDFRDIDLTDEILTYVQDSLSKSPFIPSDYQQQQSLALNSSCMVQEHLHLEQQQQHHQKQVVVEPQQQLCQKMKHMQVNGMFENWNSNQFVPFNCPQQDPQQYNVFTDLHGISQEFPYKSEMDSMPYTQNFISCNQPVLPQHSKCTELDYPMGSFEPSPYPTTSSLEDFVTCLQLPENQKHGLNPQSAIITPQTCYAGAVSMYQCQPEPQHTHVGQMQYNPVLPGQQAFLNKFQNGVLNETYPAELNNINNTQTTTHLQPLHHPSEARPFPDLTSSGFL
Chain of Aromatase (Homo sapiens) (P11511 whole entry, looked up): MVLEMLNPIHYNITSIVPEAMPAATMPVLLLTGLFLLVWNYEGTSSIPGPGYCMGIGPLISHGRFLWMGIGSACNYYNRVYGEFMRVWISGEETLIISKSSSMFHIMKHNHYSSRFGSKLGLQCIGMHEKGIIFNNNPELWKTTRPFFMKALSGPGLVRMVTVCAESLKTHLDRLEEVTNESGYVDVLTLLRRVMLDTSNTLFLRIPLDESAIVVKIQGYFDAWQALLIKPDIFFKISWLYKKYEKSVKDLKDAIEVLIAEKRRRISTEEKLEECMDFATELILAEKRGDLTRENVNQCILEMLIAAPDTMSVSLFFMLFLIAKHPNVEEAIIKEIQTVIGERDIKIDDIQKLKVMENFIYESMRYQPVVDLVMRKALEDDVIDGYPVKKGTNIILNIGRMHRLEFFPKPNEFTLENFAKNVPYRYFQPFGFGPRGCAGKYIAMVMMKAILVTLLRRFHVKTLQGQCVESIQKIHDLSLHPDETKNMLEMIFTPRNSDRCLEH

As to `CC(C)(C)c1ccc(CCC=O)cc1`, the Potency result in [1] is “inactive”.
On to `CCCCCc1cc(O)c2c(c1)OC(C)(C)c1ccc(C)cc1-2`, for which the Potency entry in assay [2], in assay [7], in assay [8], in [9], in assay [11] and in assay [12] was “inactive” in each case. For the same compound, the Potency result in [13] and in assay [18] was “inactive” in each case. The Potency in [3] was 11.9 µM (active); in assay [4], 23.7 µM (active); in assay [14], 13.4 µM (active); in assay [15], 9.44 µM (active); in assay [16] it was 11.9 µM (active); in [17], 16.9 µM (active). The Potency in assay [19] is 13.3 µM (active); in [20], 13.3 µM (active); in assay [21], 23.9 µM (active); in [22], 29.8 µM (active); in assay [23], 13.3 µM (active); in assay [24] it was 3.35 µM (active). Further, the compound was called inactive in assay [5], in assay [6] and in assay [10].
With `CCCC(=O)c1ccccc1`, the Potency result in assay [25] and in assay [26] was “inactive” throughout.
As to `O=C1OC(c2ccc(O)cc2)(c2ccc(O)cc2)c2ccccc21`, the Potency result in assay [25] and in assay [26] was “inactive” throughout.

Values taken from PubChem BioAssay (Tox21).
